NPR1 antag – blocks ANP-stimulated signaling of human Npr1 receptor. P16066. Potency, µM (series often up to 46.3 µM), usual class: inhibitors. actives 1.6% (n = 76,000). HEK293 hNpr1 GloSensor cGMP, ANP-stimulated luminescence; calls by dose curve; also: nearly all actives have a fitted effect of over 60% in size
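HEK293 cells stably expressing human Npr1 and cGMP GloSensor pGS-40F, loaded 2 h with 2% GloSensor reagent, given compound 30 min at room temperature. Luminescence read before and 20 min after 0.1 nM hNppA.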
HEK293 tox – HEK 293 cell cytotoxicity. HEK 293 viability, ATP luminescence (CellTiter-Glo), 48-72 h. Potency, µM (series often up to 115 µM), usual class: inhibitors. actives 6.6% (n = 94,000); also: nearly all actives have a fitted effect of over 60% in size
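HEK 293 cells seeded at 250 cells/well were exposed to compound for 48 or 72 hr at 37 degree Celsius. Viability taken as ATP content by CellTiter-Glo luminescence.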
FLuc inh – Photinus pyralis luciferase inhibition; actives 2.5% (n = 76,000); purified P. pyralis luciferase, luminescence, biochemical; Potency, µM (doses to about 115 µM), hits mostly inhibitors; AID 1347043; also: nearly all actives have a fitted effect of over 65% in size
Target sequence (P08659 whole entry, looked up): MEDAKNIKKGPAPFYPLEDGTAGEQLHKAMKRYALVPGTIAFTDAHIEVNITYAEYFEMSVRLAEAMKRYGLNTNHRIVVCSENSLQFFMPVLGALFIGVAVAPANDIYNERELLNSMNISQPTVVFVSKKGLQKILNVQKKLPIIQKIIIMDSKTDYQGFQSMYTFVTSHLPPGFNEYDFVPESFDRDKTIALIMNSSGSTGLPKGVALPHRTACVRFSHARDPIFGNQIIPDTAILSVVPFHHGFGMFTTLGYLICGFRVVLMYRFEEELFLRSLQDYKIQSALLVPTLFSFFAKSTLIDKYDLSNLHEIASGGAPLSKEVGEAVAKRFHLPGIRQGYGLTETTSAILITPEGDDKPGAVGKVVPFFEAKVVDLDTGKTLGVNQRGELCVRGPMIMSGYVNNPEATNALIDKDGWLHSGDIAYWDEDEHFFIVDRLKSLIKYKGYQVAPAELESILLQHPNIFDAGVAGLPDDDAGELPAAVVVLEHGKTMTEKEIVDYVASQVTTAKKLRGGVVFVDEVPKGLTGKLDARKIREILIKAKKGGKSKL
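Inhibitors were tested against purified firefly luciferase in a biochemical, low-substrate format (both substrates at 10uM) and luminescence measured with a CCD imager.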
3T3 cytotox – kills NIH 3T3 cells; Potency, µM (series often up to 96.7 µM), hits mostly inhibitors; actives 4.3% (n = 94,000); NIH 3T3 viability, CellTiter-Glo ATP luminescence, 48-72 h; also: nearly all actives have a fitted effect of over 55% in size
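Cytotoxicity is measured as loss of cellular ATP: NIH 3T3 cells (400/well) are exposed to compound for 48 or 72 hr at 37 °C, then CellTiter-Glo luminescence is imaged after 10 min at room temperature.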
Of the large screens only hits and unclear results are named; the others gave an inactive call. Rows were chosen to be rich in hits. Some 11% of all compounds tested hit in one or more screens of this group. Unless noted, calls follow the shape of the dose curve; as a rule, active = well fitted curve in the direction sought with a large enough effect; inconclusive = small, poorly fitted or top-dose-only effect, or another doubt; inactive = no such curve, though single readings can be large; an effect the other way counts as inactive or inconclusive.

CC(C)N1CCC(O)(c2csc(CN3CCc4ccccc4C3)n2)CC1	HEK293 tox inconclusive, 3T3 cytotox inconclusive
O=C(COc1ccccc1)Nc1ccc([C@@H](O)[C@H]2COCC(=O)N2Cc2ccc(C(F)(F)F)cc2)cc1	NPR1 antag inconclusive, HEK293 tox 40µM, 3T3 cytotox inconclusive
CN1C[C@@H](NC(=O)c2ccc(C(C)(C)C)cc2)C[C@H]1c1nc(-c2ccncc2)no1	HEK293 tox 71µM, FLuc inh inconclusive, 3T3 cytotox inconclusive
Cc1ccc(C(=O)N2CCc3[nH]nc(C(=O)NCCCc4ccccc4)c3C2)cc1	HEK293 tox inconclusive, 3T3 cytotox inconclusive
CN1c2cc(C(=O)N3CCN(c4cccc(Cl)c4)CC3)ccc2C(=O)N2CCCC21 (configuration not stated)	HEK293 tox 79µM
COc1ccccc1CN1CCN(C(=O)CC2CCOCC2)CC1	none
COc1ccc(CC(=O)N2CCc3nc(C)nc(-c4ccc(OC)cc4)c3C2)cc1	none (no result: NPR1 antag, FLuc inh)
COc1cc(-c2onc(C)c2C(=O)NCCCCc2ccccc2)cc(OC)c1OC	HEK293 tox 89.1µM, 3T3 cytotox inconclusive
Cc1ccc(C(=O)N2CCC(CCC(=O)NC3CCCCCC3)CC2)cc1	HEK293 tox inconclusive, FLuc inh 40µM, 3T3 cytotox inconclusive
O=C(c1ccccc1)N1CCCN(Cc2ccc3c(c2)OCO3)c2ccccc21	HEK293 tox 35µM, 3T3 cytotox inconclusive
COc1ccc(-c2cc(NCCO)nc3[nH]ccc23)cc1C(F)(F)F	HEK293 tox 39.8µM, 3T3 cytotox 39.8µM
CNC(=O)CCn1ncc2cc(OC3CCc4cccc(-c5ccncc5)c43)ccc21 (configuration not stated)	HEK293 tox 100µM, 3T3 cytotox inconclusive
COc1ccc(C(=O)N2CCCC(C(=O)N3CCC(c4nc5ccncc5[nH]4)CC3)C2)cc1 (configuration not stated)	none (no result: NPR1 antag, FLuc inh)
COc1ccc(Nc2cnc3ccc(-c4ccc(OC)c(OC)c4)nn23)cc1OC	HEK293 tox 89µM, FLuc inh inconclusive, 3T3 cytotox 20µM
Cc1ccc(N2CCC(N[C@@H]3CC[C@@H](N)C3)CC2)cc1Cl	HEK293 tox 7.9µM, 3T3 cytotox 10µM
Cc1nn(-c2ccc(F)cc2)c(C)c1[C@@H]1C=C[C@@H](NC(=O)CC(C)(C)CC(=O)O)C1	3T3 cytotox inconclusive
O=C1NCCOCCCN(C(=O)Nc2ccccc2)[C@H]2CCCC[C@@H]12	none
O=C(CN1CCN(c2cc(C3CC(O)C3)ncn2)CC1)N1CCCC1 (configuration not stated)	none
O=C(c1cc[nH]c1C1CCCNC1)N(Cc1ccc(F)cc1)Cc1cccnc1 (configuration not stated)	HEK293 tox inconclusive, 3T3 cytotox inconclusive
COc1ccc(-c2noc(Nc3ccc4c(c3)OCO4)n2)cc1	HEK293 tox inconclusive, FLuc inh inconclusive
CCC(NCc1c(C(=O)N2CCCCCC2)nc2cc(C)ccn12)c1ccc(C)cc1 (configuration not stated)	HEK293 tox 18µM, 3T3 cytotox 45µM
COc1ccc(CN(C)C2CCCc3ccccc32)cc1 (configuration not stated)	HEK293 tox inconclusive, 3T3 cytotox inconclusive
CNC(=O)c1cc(C)nc2onc(C3CCN(C(=O)Nc4ccccc4)C3)c12 (configuration not stated)	none (no result: NPR1 antag, FLuc inh)
COc1ccc(Cn2c(C3CCN(C(=O)Cc4cccc(F)c4)CC3)n[nH]c2=O)cc1	none
Cc1ccc(-n2nc3n(c2=O)CCN(C(=O)c2ccccc2Cl)C3)cc1	HEK293 tox inconclusive, 3T3 cytotox inconclusive
O=C(CCC[C@H]1NC[C@@H]2C[C@H]1CN(Cc1ccccc1)C2)Nc1ccc2c(c1)OCCO2	FLuc inh 44.7µM
COCC(=O)N1CCN(c2nccc(Nc3ccccc3OC)n2)CC1	none (no result: NPR1 antag, FLuc inh)
COc1cccc(CNC(=O)C2CCc3nnc(CN[S+](=O)([O-])c4ccccc4Cl)n32)c1 (configuration not stated)	none (no result: NPR1 antag, FLuc inh)
CC(C)CCN1CCCC(c2nn(-c3ccccc3)c(=O)[nH]2)C1 (configuration not stated)	none
COc1ccc(-c2cc(C[C@H]3CNCC[C@H]3CC(=O)NCc3ccc(OC)c(OC)c3)no2)cc1	3T3 cytotox inconclusive
COc1ccccc1Nc1ccnc(N2CCC(NC(=O)Cc3ccc(F)cc3)CC2)n1	HEK293 tox 45µM, 3T3 cytotox inconclusive (no result: NPR1 antag, FLuc inh)
COC[C@@H]1CCCN1Cc1cn(Cc2ccccc2)nc1-c1cc2ccccc2o1	HEK293 tox inconclusive, FLuc inh 28.2µM, 3T3 cytotox inconclusive
O=c1n(CCN2CCCN([S+](=O)([O-])c3ccccc3)CC2)nc2n1CCCC2	none (no result: NPR1 antag, FLuc inh)
Cc1ccccc1N1Cc2c(NCCCc3ccccc3)ncnc2N(C)CC1=O	HEK293 tox inconclusive, 3T3 cytotox 45µM
COc1ccc(Nc2ccnc(N3CCC(NC(=O)Cc4ccc(F)cc4)CC3)n2)cc1	HEK293 tox 39.8µM, 3T3 cytotox inconclusive (no result: NPR1 antag, FLuc inh)
COc1ccc(C(=O)N2CC(N3C(=O)c4c(c(C)nn4-c4ccccc4)C3C(C)C)C2)cc1 (configuration not stated)	none (no result: NPR1 antag, FLuc inh)
CN(c1cc(=O)c2ccnc(-c3cccc(C(F)(F)F)c3)c2o1)C1CCOCC1	3T3 cytotox 13µM
COc1cccc(-c2cccc(C(=O)N3CCC4(CCCN(C)C4=O)C3)c2)c1 (configuration not stated)	HEK293 tox inconclusive
Cc1ccccc1CC(=O)Nc1ccc2ncnc(N3CCCCC3)c2c1	HEK293 tox 40µM, 3T3 cytotox inconclusive
Cc1csc(NC(=O)c2nc3c(o2)CCN(Cc2c(F)cccc2F)CC3)n1	HEK293 tox inconclusive, FLuc inh 28µM, 3T3 cytotox inconclusive
COC[C@H]1C[C@H]2C[C@@H](O)[C@H](N(C)Cc3cccc(F)c3)[C@]2(O)CO1	HEK293 tox inconclusive (no result: NPR1 antag, FLuc inh)
O=C(c1cc(-c2ccccc2)n[nH]1)N1CCc2c(nc3cc[nH]n3c2=O)C1	none
CC1Oc2ccc(NC(=O)c3ccc(Cl)cc3)cc2CN(Cc2cc(F)cc(F)c2)C1=O (configuration not stated)	HEK293 tox 20µM, 3T3 cytotox inconclusive
CC(C)NC(=O)c1cc(-c2ccccc2F)cc2c1OCCN2Cc1cccnc1	HEK293 tox 89µM, 3T3 cytotox 79µM
CC1=C[C@@H](CNC(=O)c2ccc(F)cc2)[C@H](C(C)C)C[C@H]1Cc1nnc(-c2ccncc2)o1	NPR1 antag inconclusive, HEK293 tox 35µM, 3T3 cytotox inconclusive
COc1ccc(C(=O)N[C@@H]2CCC[C@@H]2C(=O)NCc2cc(OC)cc(OC)c2)cc1	none
OC[C@@H]1CN(Cc2cccc(F)c2)C[C@H]1c1nc(-c2ccncc2)no1	HEK293 tox 45µM
COc1nc2nc(CCc3ccccc3)n(C)c2cc1-c1cccc(CO)c1	HEK293 tox inconclusive, FLuc inh 71µM, 3T3 cytotox inconclusive
O=c1[nH]c(C2CCN([S+](=O)([O-])c3cccs3)CC2)nn1-c1ccccn1	none (no result: NPR1 antag, FLuc inh)

High-throughput results: PubChem BioAssay, National Center for Advancing Translational Sciences (NCATS)
